Source: PubChem
Mcl-1 Bim block: disrupts Bim peptide binding to human Mcl-1; Q07820; Bead-based flow cytometry, Bim peptide-Mcl-1 binding; inhibition, % at 10 µM; 190,000 compounds, 0.1% hits; in the data active = inhibition above about 40%
Target sequence (Q07820 whole entry, looked up): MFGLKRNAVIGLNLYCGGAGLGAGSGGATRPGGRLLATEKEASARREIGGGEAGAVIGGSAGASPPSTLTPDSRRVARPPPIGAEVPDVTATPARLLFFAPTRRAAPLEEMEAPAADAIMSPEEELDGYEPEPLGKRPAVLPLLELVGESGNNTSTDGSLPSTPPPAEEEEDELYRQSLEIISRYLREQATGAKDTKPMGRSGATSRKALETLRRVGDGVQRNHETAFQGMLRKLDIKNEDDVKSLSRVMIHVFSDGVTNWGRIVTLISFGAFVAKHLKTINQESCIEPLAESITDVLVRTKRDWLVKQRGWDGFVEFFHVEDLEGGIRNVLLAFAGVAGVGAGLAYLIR
Mcl1-Noxa inh: disrupts binding of human Mcl-1 to Noxa peptide; TR-FRET Mcl-1/Noxa peptide binding, 2 h; inhibition, % at 21.7 µM; 220,000 compounds, 1.5% hits;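 active = compounds that cut the protein-peptide binding signal by more than 50% relative to plate controls in a single-dose test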;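 note: His-tagged Mcl-1 with rhodamine Noxa BH3 peptide and terbium anti-His antibody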
Mcl1-Bid inh: disrupts binding of human Mcl-1 to Bid peptide; inhibition, % at 21.7 µM; 220,000 compounds, 0.97% hits; AID 1021; TR-FRET Mcl-1/Bid-Dy647 peptide binding, 1536-well; Q07820;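 active = compounds that cut the binding signal by more than half at the single screening dose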;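 note: His-tagged Mcl-1 with europium anti-His antibody binding Bid BH3 peptide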
MCL1-BIM inh: MCL1-BIM-BH3 interaction inhibition (human); Q07820; GST-MCL1 / FITC-Bim-BH3 fluorescence polarization; inhibition, % at 10.9 µM; 320,000 compounds, 0.68% hits;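 active = inhibition above the mean inhibition of all tested compounds plus 3 SD, set per campaign, cut at about 40% in these data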;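 note: higher means more loss of mP so more displacement of Bim peptide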
BCLXL inh confirm: Bcl-xL (human) inhibition, MCL1 counter-screen confirmation; shares compounds with MCL1-BIM inh; GST-Bcl-xL / FITC-Bim BH3 peptide FP binding; AID 2166; inhibition, % at 10.9 µM; 1,700 compounds, 54% hits;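 active = inhibition above a cutoff equal to the mean inhibition of all tested compounds plus 3 SD, cut at about 30% in these data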
Target sequence (Q07817 whole entry, looked up): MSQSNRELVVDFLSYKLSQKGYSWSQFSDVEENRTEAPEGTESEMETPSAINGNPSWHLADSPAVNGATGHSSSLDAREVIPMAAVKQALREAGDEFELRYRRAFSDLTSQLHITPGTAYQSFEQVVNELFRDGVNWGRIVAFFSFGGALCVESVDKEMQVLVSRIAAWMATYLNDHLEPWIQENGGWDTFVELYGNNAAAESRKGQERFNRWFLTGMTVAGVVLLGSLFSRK
MCL1 BIM confirm: confirmation of human MCL1 and BIM-BH3 interaction inhibitors; shares compounds with MCL1-BIM inh; GST-MCL1 / FITC-Bim-BH3 fluorescence polarization; inhibition, % at 10.9 µM; 1,700 compounds, 61% hits; AID 2168;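 active = inhibition above the average of all tested compounds plus 3 SD, cut at about 40% in these data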
Numbers stand for hits; n = inactive; x = no result shown; + = active, no number. Most compounds without a hit are left out; they make up all but 2% or so of the library.

SMILES | Mcl-1 Bim block | Mcl1-Noxa inh | Mcl1-Bid inh | MCL1-BIM inh | others
COC(=O)CCC(=O)OC1(C)C(=O)C=C2C=C(C3CC3)OC=C2C1=O (stereo unspecified) | x | x | x | 55 | BCLXL inh confirm=48;MCL1 BIM confirm=70
N#C/C(=C/c1ccco1)C(N)=S | x | n | n | 58 | BCLXL inh confirm=n;MCL1 BIM confirm=n
Cc1ccc(Oc2c(CO)c(-c3ccccc3)nn2C)cc1 | n | n | n | 48 | BCLXL inh confirm=n;MCL1 BIM confirm=n
Cc1ccc(C2=NN(C(=O)CNCCO)C(c3cccs3)C2)cc1 (stereo unspecified) | x | x | x | n
CCOC(=O)c1sc(N=NC2=C(O)CC(C)(C)CC2=O)c(C(=O)OCC)c1C | n | n | n | n
Cc1ccc(OCC(=O)Nc2ccc(N3CCCC3)cc2)cc1C | n | 81 | n | n
CC(C)OC(=O)CC(=O)c1sc2nc3c(cc2c1N)CN(C)CC3 | n | 57 | n | 98 | BCLXL inh confirm=60;MCL1 BIM confirm=72
CN1/C(=C\C=Nc2ccc3ccccc3c2)C(C)(C)c2ccccc21 | n | n | n | n
CC1(OC(=O)c2cccs2)C(=O)C=C2C=C3CCCN3C=C2C1=O (stereo unspecified) | x | 72 | n | 63 | BCLXL inh confirm=44;MCL1 BIM confirm=63
CC(=O)OCCCNc1cc(SCc2ccco2)c2nonc2c1[N+](=O)[O-] | n | n | n | 45 | BCLXL inh confirm=n;MCL1 BIM confirm=46
CC(C)(C)c1ccc(OCC(=O)N(Cc2cccs2)C2CCS(=O)(=O)C2)cc1 (stereo unspecified) | x | x | x | n
CCOC(=O)NC(=O)/C(C#N)=C/c1ccc(N(C)C)cc1 | x | n | 82 | n
O=C(O)Cc1ccc(N=Nc2c(O)c(C(=O)O)cc3ccccc23)cc1 | x | n | n | 43 | BCLXL inh confirm=37;MCL1 BIM confirm=70
Nc1ccc(S(=O)(=O)Nc2nc3ccccc3o2)cc1 | x | x | x | 45 | BCLXL inh confirm=n;MCL1 BIM confirm=47
COCCNC(=O)c1cc2nc3c(c(C(F)(F)F)n2n1)CCc1ccccc1-3 | n | n | n | 49 | BCLXL inh confirm=n;MCL1 BIM confirm=n
Nc1ccccc1NC(=O)c1ccccc1 | n | n | n | n
COC(=O)COc1ccccc1C(N)=O | n | n | n | n
CN1C(=S)N(c2cccnc2)C(=O)/C1=C\c1ccc(N(C)C)cc1 | n | n | 83 | x
C#CCOCCOCCOCCNc1nc(N2CCN(C(=O)[C@H](CCCCN)n3cc([C@@H](N)C(C)CC)nn3)CC2)nc(N2CCN(C(=O)[C@H](CCCCN)n3cc([C@@H](N)CC(C)C)nn3)CC2)n1 (stereo partly specified) | n | n | n | n
CC1(OC(=O)C2CCCC2)C(=O)C=C2C=C3CCCN3C=C2C1=O (stereo unspecified) | x | x | x | n
COC(=O)N/N=C/c1cc(N=Nc2ccccc2)ccc1O | x | n | n | n
O=C(c1cccc(S(=O)(=O)N2CCc3ccccc32)c1)N1CCCC(C(F)(F)F)C1 (stereo unspecified) | x | x | x | n
CC1(C)CC(=O)C2=C(C1)OC(N)=C(C#N)C2c1cc2c(cc1[N+](=O)[O-])OCO2 (stereo unspecified) | n | n | n | + | BCLXL inh confirm=108;MCL1 BIM confirm=132
COc1ccc(NC(=O)c2sc3nc(-c4cccnc4)ccc3c2N)cc1 | x | n | 52 | 112 | BCLXL inh confirm=113;MCL1 BIM confirm=137
O=C(c1ccc([N+](=O)[O-])cc1)N1CCC(n2nnc3cc(F)ccc32)CC1 | n | n | n | n
SMILES | Mcl-1 Bim block | Mcl1-Noxa inh | Mcl1-Bid inh | MCL1-BIM inh | others
COc1ccc(N2CCC(CNC(=S)Nc3ccc(C)cc3C)C2)cc1 (stereo unspecified) | x | n | n | n
Cc1ccc(C2Nc3ccccc3NC3=C2C(=O)CC(C)(C)C3)c(O)c1 (stereo unspecified) | x | x | x | 52 | BCLXL inh confirm=67;MCL1 BIM confirm=94
CC1=CC2=NC(=O)/C(=C\c3cccn3CCOc3ccccc3C)C(=N)N2O1 | n | n | n | n
Cc1ccc(C23CC4CC(CC(C(=O)NC(C)C(N)=O)(C4)C2)C3)cc1 (stereo unspecified) | x | x | x | n
CC(NC(=O)c1ccc2c(c1)OCO2)C(c1cccs1)N1CCN(c2ccccc2)CC1 (stereo unspecified) | x | n | n | n
CC1(C)CC(=O)C2=C(C1)Nc1ccccc1NC2c1cc(Cl)ccc1O (stereo unspecified) | x | x | x | n
CC1(O)C(=O)C=C2C=C(c3ccsc3)OC=C2C1=O (stereo unspecified) | x | x | x | 52 | BCLXL inh confirm=33;MCL1 BIM confirm=73
COCc1ccc([C@@H]2C[C@H]3CN(Cc4ccccc4C)C(=O)[C@]34CCCN24)o1 | n | n | n | n
COc1ccc(CCC(=O)NNC(=S)Nc2cccc(C(C)=O)c2)cc1 | n | n | n | n
COC(=O)CCC(=O)OC1(C)C(=O)C=C2C=C(C3CC3)N(c3ccc(CO)cc3)C=C2C1=O (stereo unspecified) | x | x | x | 94 | BCLXL inh confirm=46;MCL1 BIM confirm=64
COc1ccccc1C(=O)N/N=C(\C)c1ccc(NC(=O)Cc2ccccc2)cc1 | x | x | x | n
CCC(=O)Nc1cccc(C2=NOC3(C2)C[C@@H](C(N)=O)N(C(=O)COc2ccc(Cl)cc2)C3)c1 (stereo partly specified) | x | n | n | n
O=C1CN(C(=O)CNCc2ccccc2)c2ccccc2N1 | x | n | 69.3 | n
c1ccc2sc(NC3=NCN(CC4CCCO4)CN3)nc2c1 (stereo unspecified) | n | n | n | n
COC(=O)C1=COC(C)C2CN3CCc4c([nH]c5ccccc45)C3CC12 (stereo unspecified) | n | n | n | 91 | BCLXL inh confirm=62;MCL1 BIM confirm=80
CC1(C)CC(CC(=O)O)(c2ccccc2)CCO1 (stereo unspecified) | n | n | 66 | n
C/C(=N\NC(=O)c1ccccc1-n1cccc1)C1CC1 | n | n | n | n
CCN1CCc2nc3sc(C(=O)N4CCc5ccccc5C4)c(N)c3cc2C1 | x | x | x | n
COc1cc(/C=N/Nc2ccc(Cl)nn2)cc(OC)c1O | x | x | x | n
CCc1nnc(NC(=O)CSc2sc3c(O)cc(=O)[nH]c3c2C#N)s1 | x | x | x | 48 | BCLXL inh confirm=32;MCL1 BIM confirm=58
O=C(Cn1nnc(-c2ccccc2)n1)N/N=C/c1cccc([N+](=O)[O-])c1O | n | n | n | 46 | BCLXL inh confirm=47;MCL1 BIM confirm=87
Cc1n[nH]c(C)c1N1C(=O)c2cccc3c(N4CCCCCC4)ccc(c23)C1=O | n | n | n | + | BCLXL inh confirm=184;MCL1 BIM confirm=+
COc1ccc2[nH]c3c(c2c1)CCN1C(=O)N([C@@H](C)C(=O)NC2CCCCC2C)C(=O)[C@]31C (stereo partly specified) | x | x | x | n
Clc1ccc(Cn2cccn2)cn1 | n | n | n | n
CC1(C)Cc2c(C#N)c(N3CCN(C(=O)c4ccco4)CC3)nc(-c3ccco3)c2CS1 | n | 53 | n | 68 | BCLXL inh confirm=n;MCL1 BIM confirm=49
SMILES | Mcl-1 Bim block | Mcl1-Noxa inh | Mcl1-Bid inh | MCL1-BIM inh | others
O=C(Nc1ccc2nc(-c3ccco3)c(-c3ccco3)nc2c1)N1CCN(c2ccccn2)CC1 | n | 64 | n | 53 | BCLXL inh confirm=58;MCL1 BIM confirm=71
CSc1ccc(CNC(=O)C2CCC(=O)N(CCc3cccc(F)c3)C2)cc1 (stereo unspecified) | x | x | x | n
O=C1OC(Nc2ncccn2)c2ccccc21 (stereo unspecified) | n | n | n | n
CCCCC1=CC2=CC(=O)C(C)(OC(=O)c3ccc(Cl)nc3)C(=O)C2=CO1 (stereo unspecified) | x | x | x | 66 | BCLXL inh confirm=48;MCL1 BIM confirm=65
COc1ccccc1CNCC(=O)N1CC(=O)Nc2ccccc21 | n | n | n | n
CCOC(=O)c1c(=O)n(O)c2ccc(OC)cc2[n+]1[O-] | n | n | n | 188 | BCLXL inh confirm=45;MCL1 BIM confirm=60
COC(=O)CCC(=O)OC1(C)C(=O)C=C2C=C(c3ccsc3)OC=C2C1=O (stereo unspecified) | x | x | x | 51 | BCLXL inh confirm=n;MCL1 BIM confirm=77
COc1cc(CNn2cn[nH]c2=S)cc(Br)c1OCc1ccccc1F | n | n | n | n
CN1CCc2cc3c(c4c2[C@H]1[C@H](O)c1ccccc1-4)OCO3 | n | n | n | 124 | BCLXL inh confirm=61;MCL1 BIM confirm=80
COC(=O)c1cc(OC(=O)CCc2ccc(OC)c(OC)c2)cc(C(=O)OC)c1 | x | x | x | n
Oc1oc(-c2cccc3ccccc23)nc1C=NCc1ccccc1 | n | n | n | x
